Most compounds without a hit are left out; they make up all but 10% or so of the library.
RORg inh = inhibitors of mouse ROR gamma transcriptional activity; P51450; Drosophila S2 Gal4-RORgamma UAS-luciferase reporter, 20 h; Potency, µM (titrated, usually from 53.6 µM), inactives show at the highest dose activity change, negative = inhibition, most hits filed as inhibitors; 310,000 compounds, 5.4% hits; AID 2551; also: % is scaled to controls: 0 for no effect and ±100 for the full control effect; nearly all actives have a fitted effect of over 60% in size
Target sequence (P51450 whole entry, looked up, the tested form may be a part): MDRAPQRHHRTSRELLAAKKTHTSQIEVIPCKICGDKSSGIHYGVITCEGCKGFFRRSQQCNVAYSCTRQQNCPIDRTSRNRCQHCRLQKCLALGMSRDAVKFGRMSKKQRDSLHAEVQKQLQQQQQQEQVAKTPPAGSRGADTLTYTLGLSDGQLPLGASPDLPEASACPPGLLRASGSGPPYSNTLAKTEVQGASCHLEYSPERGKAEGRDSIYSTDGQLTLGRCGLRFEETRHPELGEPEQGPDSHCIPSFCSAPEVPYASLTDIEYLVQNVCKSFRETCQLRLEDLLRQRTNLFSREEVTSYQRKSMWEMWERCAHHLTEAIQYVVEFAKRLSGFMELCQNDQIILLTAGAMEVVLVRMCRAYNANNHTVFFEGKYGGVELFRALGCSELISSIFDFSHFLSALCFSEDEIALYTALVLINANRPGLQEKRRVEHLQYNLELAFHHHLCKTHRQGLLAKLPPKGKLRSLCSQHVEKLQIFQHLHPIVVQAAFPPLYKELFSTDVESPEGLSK
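ROR gamma transcriptional activity was tracked as Gal4-UAS luciferase output in stably transfected Drosophila Schneider cells, with compound added 1 hr before 700 uM copper sulfate induction and a 20 hr ambient-temperature incubation.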
SW480 rereplic = induces DNA re-replication in SW480 colon adenocarcinoma cells; 340,000 compounds, 1.8% hits; SW480 DNA re-replication, Hoechst DNA content imaging, 48 h; Potency, µM (series often up to 46.1 µM), for inactives: at the top dose re-replication activation, actives largely listed as activators; also: % of control where 0% means no effect; nearly all actives have a fitted effect of over 55% in size
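Image-based DNA-content assay: after two days of treatment, nuclei were labelled with the DNA dye Hoechst and imaged, and hits were compounds raising the count of nuclei showing high fluorescence intensity.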
ELG1 repair inh = blocks ELG1-dependent DNA repair in HEK293T cells; HEK293T ELG1-luciferase reporter, luminescence, 16 h; DNA damage induced by 5-fluorouridine; 330,000 compounds, 2.3% hits; Potency, µM (highest dose often 46.1 µM), for the others: top-dose activity change, negative = inhibition, actives largely listed as inhibitors; AID 504467; also: % is scaled to controls: 0 for no effect and ±100 for the full control effect; nearly all actives have a fitted effect of over 55% in size
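Step one: seed 2,000 cells per well. Step two: pin-transfer compound or DMSO alongside 5-fluorouridine. Step three: incubate 16 hr, 37 °C, 5% CO2. Step four: add ONE-Glo, wait 30 min, read luminescence.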
VP16 counter = inhibits Gal4-VP16 luciferase reporter, ROR gamma counter-screen | Drosophila S2 Gal4-VP16 UAS-luciferase, luminescence, 20 h | Potency, µM (titrated, usually from 53.6 µM), for the others: at the top dose activity, negative = inhibition, hits mostly inhibitors | 310,000 compounds, 3.5% hits | AID 2546;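 also: Gal4-VP16 expression switched on by copper sulfate through the metallothionein promoter; % is scaled to controls: 0 for no effect and ±100 for the full control effect; nearly all actives have a fitted effect of over 50% in size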
MCF10A rerep = inducers of DNA re-replication in MCF 10A breast cells; MCF 10A DNA re-replication, Hoechst nuclear intensity, 48 h; Potency, µM (series often up to 46.1 µM), for inactives: at the top dose activity, positive = re-replication, actives largely listed as activators; 350,000 compounds, 2.9% hits; also: % of control where 0% means no effect; nearly all actives have a fitted effect of over 50% in size
The depositor's hits bear a star. Calls follow the shape of the dose curve; as a rule, active = well fitted curve in the direction sought with a large enough effect; inconclusive = small, poorly fitted or top-dose-only effect, or another doubt; inactive = no such curve, though single readings can be large; an effect the other way counts as inactive or inconclusive. Potency is read from the fitted curve at half-maximal effect.

O=C(COC(=O)c1ccc2ccccc2n1)NC1CCCCC1 was read as SW480 rereplic 27%, ELG1 repair inh 5% and MCF10A rerep -1%.
Screening Cc1cc2ccccn2c1C(=O)c1cccc([N+](=O)[O-])c1 returned RORg inh 26%, SW480 rereplic 21%, ELG1 repair inh -15%, VP16 counter -6% and MCF10A rerep inconclusive.
Screening COc1ccc(C(C)=NNc2ccc([N+](=O)[O-])cc2S(=O)(=O)Nc2ccccc2C(=O)O)c(OC)c1 returned SW480 rereplic inconclusive, ELG1 repair inh -2% and MCF10A rerep 9.2µM*.
O=C(CSc1ccc(Cl)cc1)Nc1ccccc1N1CCN(C(=O)c2ccc(Cl)cc2)CC1 was read as RORg inh 17%, SW480 rereplic 0%, ELG1 repair inh 23µM*, VP16 counter -12% and MCF10A rerep 6%.
Screening S=c1[nH]nc(COc2ccccc2)n1/N=C/c1ccccc1Br returned RORg inh 8.9µM*, SW480 rereplic -7%, ELG1 repair inh 7%, VP16 counter inconclusive and MCF10A rerep 3%.
Fc1ccc(-c2nc3nc4ccccc4nc3n2Cc2ccco2)cc1 was read as RORg inh inconclusive, SW480 rereplic 4%, ELG1 repair inh 4%, VP16 counter 2% and MCF10A rerep 3%.
CN1CCN(C(=S)NC(=O)/C=C/c2ccccc2Cl)CC1 was read as RORg inh 2.5µM*, SW480 rereplic 3%, ELG1 repair inh -15%, VP16 counter inconclusive and MCF10A rerep 5%.
`CC(=O)Nc1ccc(NC(=O)C2CCCN2/C=C/C(=O)C(F)(F)F)cc1` (stereo not given) gave RORg inh -6%, SW480 rereplic -11%, ELG1 repair inh 12%, VP16 counter 4% and MCF10A rerep -5%.
Screening CCOc1ccc(/C=C2\SC(=S)N(CCC(=O)O)C2=O)cc1 returned RORg inh 1.1µM*, SW480 rereplic -15%, ELG1 repair inh inconclusive, VP16 counter -3% and MCF10A rerep 2%.
`COc1ccc2nc(C)cc(Nc3ccccc3O)c2c1` gave RORg inh -3%, SW480 rereplic 4%, ELG1 repair inh 5%, VP16 counter 3% and MCF10A rerep -9%.
O=C(O)CCCCCN1C(=O)c2ccc(C(=O)O)cc2C1=O was read as RORg inh 39%, SW480 rereplic -25%, ELG1 repair inh 5%, VP16 counter 12% and MCF10A rerep 15µM*.
C/C(=N\Nc1nc(-c2ccccn2)nc2ccccc12)c1ccc(F)cc1 was read as RORg inh 0.13µM*, SW480 rereplic inconclusive, ELG1 repair inh -6%, VP16 counter 1.1µM* and MCF10A rerep 7%.
`CCOC(=O)N1CCC(NC(=O)C2CCCN(Cc3nc(-c4cccc(Cl)c4)oc3C)C2)CC1` (stereo not given) gave RORg inh inconclusive, SW480 rereplic -14%, ELG1 repair inh 9.2µM*, VP16 counter inconclusive and MCF10A rerep 2%.
For COc1ccc(C2=NOC(Cn3nc(C(=O)NCc4cccc(Br)c4)cc3-c3ccccc3)C2)cc1 (stereo not given) the results were SW480 rereplic -4%, ELG1 repair inh inconclusive and MCF10A rerep inconclusive.
`Cc1c(NC(=O)CN2C(=O)NC(CCc3ccccc3)C2=O)c(=O)n(-c2ccccc2)n1C` (stereo not given) gave RORg inh 1%, SW480 rereplic -3%, ELG1 repair inh 1%, VP16 counter -2% and MCF10A rerep 0%.
`C[C@@H]1COC(=O)[C@@H](NC(=O)OCC2c3ccccc3-c3ccccc32)C/C=C\C[C@@H](CC(=O)N(CCO)Cc2ccccc2)C(=O)N1` gave SW480 rereplic 0%, ELG1 repair inh inconclusive and MCF10A rerep 3%.
`CC(C)(C)C1CCC(C(=O)Nc2ccc(N3CCOCC3)cc2N2CCOCC2)CC1` (stereo not given) gave SW480 rereplic -4%, ELG1 repair inh 15µM* and MCF10A rerep 0%.
For CCOC(=O)c1ccc(NC(=S)N2CCSC2c2ccc(Cl)cc2)cc1 (stereo not given) the results were RORg inh 14µM*, SW480 rereplic -1%, ELG1 repair inh 10%, VP16 counter inconclusive and MCF10A rerep inconclusive.
For CCCCC/C=C\C/C=C\CCCCCCCC(=O)NC(C)C(=O)O (stereo not given) the results were RORg inh -16% and VP16 counter -8%.

Source: PubChem BioAssay
